# Reference: PubChem BioAssay (NCI)
# This is part of a sample that, as a whole, favours compounds with a hit. Of some 83,000 tested, about 20% had one in any assay.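 For each line, cells grew in 96-well plates with the test compound present at a single concentration for 48 hours.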 Values without a mark were called inactive. Active and inactive are the calls of the source. The calls were made as follows: active = growth percent below 10; inactive = the rest.
# What was measured:
# Test in all cases: NCI-60 one-dose screen, 48 h (100 = growth as untreated, 0 = no growth, -100 = all killed)
# Conditions in all cases: 10 µM unless noted
# HT29 colon = tested on: HT29 colon
# SNB-75 CNS = tested on: SNB-75 CNS
# SNB-19 CNS = tested on: SNB-19 CNS
# U251 CNS = tested on: U251 CNS
# PC-3 prostate = tested on: PC-3 prostate
# SK-MEL-5 melanoma = tested on: SK-MEL-5 melanoma
# UACC-62 melanoma = tested on: UACC-62 melanoma
# LOX IMVI melanoma = tested on: LOX IMVI melanoma
# SK-MEL-28 melanoma = tested on: SK-MEL-28 melanoma
Compound,growth (HT29 colon),growth (SNB-75 CNS),growth (SNB-19 CNS),growth (U251 CNS),growth (PC-3 prostate),growth (SK-MEL-5 melanoma),growth (UACC-62 melanoma),growth (LOX IMVI melanoma),growth (SK-MEL-28 melanoma)
COc1cc(Cn2cc3c(c2)-c2onc(CN4CCCC4)c2CC3)cc(OC)c1OC,105%,104%,90.6%,96.8%,92.5%,79.8%,81.2%,97.6%,95.2%
O=C1[C@@H]2Cc3c([nH]c4ccccc34)[C@H](c3c(Cl)cccc3Cl)N2C(=O)CN1C1CCN(CC2CCCCC2)CC1,5.63% (active),103%,71.5%,42.8%,20.6%,50.4%,79.5%,-81.1% (active),93.9%
CC(=O)Nc1cccc(Nc2nc(N[C@H](C)c3ccccc3)c3ccccc3n2)c1,41.1%,30.6%,74%,74.4%,45.5%,38.8%,65.5%,45.6%,74.6%
COCCNc1ccc2ncc(C#Cc3cncc(C(=O)Nc4ccc(CN5CCN(C)CC5)c(C(F)(F)F)c4)c3)n2n1,-22.6% (active),-71.5% (active),-12% (active),-38.2% (active),-25.3% (active),-93.7% (active),-62.4% (active),-87.8% (active),-22.9% (active)
O=C(Cn1cc[n+](CC(=O)c2ccc(-c3ccccc3)cc2)c1)Nc1cccc2cccnc12,59.8%,63.4%,57.7%,58.3%,54.5%,69.6%,59.1%,79.2%,74.9%
Cc1cc2ncc(-c3cc4ccccc4c(N4CCN(C)CC4)n3)nc2cc1C,-60.4% (active),56.1%,73%,-30.9% (active),57.5%,16.2%,-46.6% (active),-83.8% (active),-69.9% (active)
C#CC(=O)N(c1ccc(OC)cc1OC)C(C(=O)NCC(=O)OCC)c1cccs1 (configuration not stated),-7.89% (active),-71% (active),77.1%,5.16% (active),-13.2% (active),99.3%,82.6%,,92.4%
O=C(CN1CCN(c2cc(=O)n(-c3ccccc3)c3ccccc23)CC1)Nc1nc(-c2ccc(Cl)cc2)cs1,63.8%,67.5%,64%,63.8%,35%,5.1% (active),61.5%,58.4%,69.2%
COc1ccc(C(=O)c2c(N)c(C#N)cn2-c2ccccc2OC)cc1,6.81% (active),29.3%,29.8%,34.2%,36.2%,6.34% (active),23.3%,23.8%,59.2%
CC(=O)N1C(=S)NC(=O)C1CC(C)C (configuration not stated),115%,103%,102%,101%,106%,106%,93.7%,95.5%,101%
COc1ccc(COc2ccc(/C=C3\C(=O)Nc4ccccc43)cc2OC)cc1,108%,97.4%,97.3%,109%,95.8%,108%,96.7%,96.6%,107%
Cn1ccnc1C(=O)/C=C/C=C/c1ccc(C(=O)Nc2ccc(F)cc2)cc1,0.045% (active),51.7%,39.6%,-1.47% (active),41.8%,30.4%,32.8%,-65.7% (active),39.7%
COc1ccc(/C=C(/C)c2ccc3ccc(OC)cc3[o+]2)c(O)c1,44.7%,85.6%,82.4%,84.6%,41.7%,61.6%,50.9%,-15.8% (active),96%
COc1cc(OC)c(S(N)(=O)=O)cc1C(C)=O,103%,130%,101%,105%,94.9%,,100%,105%,107%
Oc1ccc(CSc2nnc(-c3ccc(Cl)cc3)n2-c2ccccc2)c2cccnc12,92.7%,16.6%,13.3%,3.32% (active),19.1%,5.67% (active),9.41% (active),29.5%,42.4%
O=c1[nH]c(Sc2sc3ccc(Cl)cc3c2CBr)nc(=S)[nH]1,91.4%,54%,60.7%,38.7%,26.4%,35.1%,1.82% (active),25.9%,28.4%
COc1ccc(-c2nc3cc(Cl)c(Cl)cc3n2CC(=O)N=Nc2c(O)[nH]c3ccc(OC)cc23)cc1,55.2%,65.3%,80%,77.8%,63.8%,61.2%,53.4%,,48.6%
COc1cccc(C(=O)Nc2cccc(C#Cc3cccc4[nH]nc(N)c34)c2)c1,37.5%,3.74% (active),98.5%,68%,32.7%,,57.6%,37%,67.7%
Cc1cc2nc(C(Cl)Cl)nc(-c3cccs3)n2n1,-12.9% (active),75.3%,21%,-11.1% (active),11.2%,83.9%,45.5%,74.7%,14.6%
C=CCn1c(SCC(=O)Nc2ccc(C(=O)/C=C/c3ccc(Br)cc3)cc2)nnc1-c1c[nH]c2ccccc12,94.1%,95.4%,89.1%,87.9%,68%,72.3%,64.6%,49%,97.1%
C#CCC#CCN1CCC[C@H]1C(=O)NCC(=O)OC,104%,105%,98.9%,103%,98.4%,100%,104%,94.4%,101%
O=C(CSc1nnc(-c2ccc(Cl)cc2)n1-c1ccccc1)Nc1cccc(Cl)c1,71.6%,42.5%,80.2%,50.2%,75.5%,96.4%,97.7%,7.5% (active),97.8%
CC/C(=C/c1cc(OC)ccc1O)c1ccc2cc(OC)ccc2[o+]1,15.7%,48.3%,47.3%,66.5%,40%,40.7%,21.4%,60%,61.8%
CC(c1ccccc1)N1CSc2nc3ncncc3n2C1 (configuration not stated),30.4%,51.5%,99.5%,70.6%,42.4%,49.3%,20.6%,10.1%,96.9%
O=C(NNc1nc2cc(F)c(F)cc2n2c(CN3CC4CNCC4C3)ccc12)c1cnccn1 (configuration not stated),26.3%,60%,25.9%,22.4%,22%,0.703% (active),-1.09% (active),2.25% (active),27.4%
c1cn2c(ccc3nc(-c4cn[nH]c4)c4c(c32)CCCC4)n1,62.4%,40.5%,75.5%,56.1%,48.3%,87.6%,33.5%,79%,66%
Cc1ccc(-n2c(/C=C3\C(=O)Nc4ccccc43)ccc2CO)cc1,60.7%,41.5%,81%,77.8%,66.5%,73.7%,50.6%,62.5%,70.9%
O=C(NNc1nc2cc(F)cc(F)c2n2cccc12)c1cnccn1,26.2%,49.2%,25%,16.2%,24.1%,14.2%,5.21% (active),5.06% (active),25.8%
O=C(Nc1ccc(N=Cc2c(O)[nH]c3ccccc23)cc1)Nc1nccs1,17.9%,33.4%,31%,42%,68.6%,26.8%,24.9%,35.1%,61.3%
